Test results: a collection of fitness landscapes (doi:10.1126/science.1257360)
Whole data set: some 140,000 sequences, median “enrichment ratio after two sorts for PhoP signalling” near 0, cut for the highest 2% near 11. The list comes from a sample in which the highest values are over-represented; it also holds similar and randomly drawn sequences.

B1: PhoQ; a variant is named by its letters at X, in order, P23837 (parent)
chain: MKKLLRLFFPLSLRVRFLLATAAVVLVLSLAYGMVALIGYSVSFDKTTFRLLRGESNLFYTLAKWENNKLHVELPENIDKQSPTMTLIYDENGQLLWAQRDVPWLMKMIQPDWLKSNGFHEIEADVNDTSLLLSGDHSIQQQLQEVREDDDDAEMTHSVAVNVYPATSRMPKLTIVVVDTIPVELKSSYMVWSWFIYVLSANLLLVIPLLWVAAWWSLRPIEALAKEVRELEEHNRELLNPATTRELTSLVRNLNRLLKSERERYDKYRTTLTDLTHSLKTPLXXLQXXLRSLRSEKMSVSDAEPVMLEQISRISQQIGYYLHRASMRGGTLLSRELHPVAPLLDNLTSALNKVYQRKGVNISLDISPEISFVGEQNDFVEVMGNVLDNACKYCLEFVEISARQTDEHLYIVVEDDGPGIPLSKREVIFDRGQRVDTLRPGQGVGLAVAREITEQYEGKIVAGESMLGGARMEVIFGRQHSAPKDE

Variants of: B1
Assay: enrichment ratio after two sorts for PhoP signalling (ratio (wild type AVST 3.29)); higher = more functional
Settings: with PhoP (E. coli)

Variant | enrichment ratio
WRVD | ≤ 0.25
ISHC | ≤ 0.25
YTMN | ≤ 0.25
EMDR | ≤ 0.25
DSWL | ≤ 0.25
RECW | ≤ 0.25
FMGG | ≤ 0.25
EQVK | ≤ 0.25
TCCI | 7.17
VECK | ≤ 0.25
TCKQ | ≤ 0.25
TCCK | 21.6
VECQ | 8.23
TCCQ | 12.5
TDEN | ≤ 0.25
QTMG | ≤ 0.25
DPLR | ≤ 0.25
SCTC | 7.94
SCTS | 14.9
SCTH | 9.21
SCTK | 7.2

Variant | enrichment ratio
SCTD | ≤ 0.25
SCTA | 12.7
LRRQ | ≤ 0.25
NIGG | ≤ 0.25
LVAY | ≤ 0.25
HFFS | ≤ 0.25
PHFW | ≤ 0.25
MCAF | 32.1
MMAF | 13
MIAF | 14
SCAF | 16.3
WIAF | ≤ 0.25
STAF | 7.65
KMAF | ≤ 0.25
KCAF | ≤ 0.25
MAAF | ≤ 0.25
SRAF | ≤ 0.25
MSAF | 3.4
MKAF | ≤ 0.25
LHIP | ≤ 0.25
RPYE | ≤ 0.25

Variant | enrichment ratio
AWSD | ≤ 0.25
WEIC | ≤ 0.25
FTRG | ≤ 0.25
AQMD | ≤ 0.25
LIFC | ≤ 0.25
PKNW | ≤ 0.25
FRIG | ≤ 0.25
LEYC | 4.32
WRGG | ≤ 0.25
TYMG | 14.3
TYVG | 0.756
TYCA | 12.1
TYCE | ≤ 0.25
TYHG | ≤ 0.25
TYCI | ≤ 0.25
FWCS | 1.37
HQAE | ≤ 0.25
APEP | ≤ 0.25
AHCL | 9.7
KCCY | ≤ 0.25
ACCC | 34.1

Variant | enrichment ratio
ACFH | ≤ 0.25
VCCY | ≤ 0.25
ACCA | 7.21
ACCK | 12.8
ACCS | 2.23
KCCC | ≤ 0.25
ACCY | 19.6
ACCI | 26.9
YDTQ | ≤ 0.25
GRPL | ≤ 0.25
KEDR | ≤ 0.25
FEMC | 10.8
IQYT | ≤ 0.25
DHLG | ≤ 0.25
NLYQ | ≤ 0.25
MPYA | ≤ 0.25
ACCE | ≤ 0.25
ACNK | ≤ 0.25
ACCM | 14.9
ACCG | 25.4
ACCV | 8.87
